{"source": "the supplement of paper PMC8253809", "data": [{"system": "DIPGX29 (H3.3 K27M diffuse intrinsic pontine glioma line)", "experiment": "growth inhibition (% activity, log2 RLU normalised to DMSO / staurosporine); higher = more growth inhibition", "conditions": "33 µM", "how_it_was_run": "(§1)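 Approved drugs were tested in triplicate at a single final concentration of about 33 μM for 7 days at 37 °C, 5% CO2, on pHGG cell lines and H9-derived neural stem cells. Readout was CellTiter-Glo luminescence, log2-transformed and scaled per plate to % activity between solvent and positive control wells. The median over replicates gives the growth-inhibition value.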", "units": {"growth inhibition": "%"}, "values": [{"compound": "O=c1c(-c2ccc(O)cc2)coc2cc(O)ccc12", "growth inhibition": -1.42}, {"compound": "Oc1ncnc2[nH]ncc12", "growth inhibition": -2.33}, {"compound": "Oc1ccc(/C=C/c2cc(O)cc(O)c2)cc1", "growth inhibition": 2.03}, {"compound": "CCCCCCCCCCCCCCCC[N+](C)(C)C", "growth inhibition": 27.4}, {"compound": "COc1cc(C(=O)NC2CCCNC2)cc(OC)c1OC", "note": "(stereo not given)", "growth inhibition": 0.123}, {"compound": "O=C(O[C@H]1CN2CCC1CC2)N1CCc2ccccc2[C@@H]1c1ccccc1", "growth inhibition": 1.49}, {"compound": "Cc1nc2n(c(=O)c1CCN1CCC(c3noc4cc(F)ccc34)CC1)CCCC2O", "note": "(stereo not given)", "growth inhibition": -0.21}, {"compound": "COc1cc2c(cc1Cc1cccc(Cl)c1F)c(=O)c(C(=O)O)cn2[C@H](CO)C(C)C", "growth inhibition": 1.03}, {"compound": "CC1=C(C(=O)O)N2C(=O)[C@@H](NC(=O)[C@H](N)c3ccccc3)[C@H]2SC1", "growth inhibition": -0.253}, {"compound": "COc1ccc(-c2ccc3cc(C(=O)O)ccc3c2)cc1C12CC3CC(CC(C3)C1)C2", "growth inhibition": 2.22}, {"compound": "COCCCOc1cc(C[C@@H](C[C@H](N)[C@@H](O)C[C@H](C(=O)NCC(C)(C)C(N)=O)C(C)C)C(C)C)ccc1OC", "growth inhibition": 2.63}, {"compound": "C=C1CCC(O)CC1=CC=C1CCCC2(C)C1CCC2C(C)CCCC(C)(C)O", "note": "(stereo not given)", "growth inhibition": -0.0142}, {"compound": "COc1cc2c(cc1O)CC[C@@H]1[C@@H]2CC[C@]2(C)[C@@H](O)CC[C@@H]12", "growth inhibition": 9.48}, {"compound": "[O-]n1ccccc1=S.[O-]n1ccccc1=S.[Zn+2]", "growth inhibition": 61.5}, {"compound": "Nc1ccc(S(=O)(=O)Nc2nccs2)cc1", "growth inhibition": -2.53}, {"compound": "CCC1=C(C)CN(C(=O)NCCc2ccc(S(=O)(=O)NC(=O)N[C@H]3CC[C@H](C)CC3)cc2)C1=O", "growth inhibition": 1.44}, {"compound": "CS(=O)(=O)c1ccc([C@@H](O)[C@@H](CF)NC(=O)C(Cl)Cl)cc1", "growth inhibition": 3.83}, {"compound": "COC(=O)C1=C(C)NC(C)=C(C(=O)OC)C1c1ccccc1[N+](=O)[O-]", "growth inhibition": -2.53}, {"compound": "CC(C)Cn1cnc2c(N)nc3ccccc3c21", "growth inhibition": 0.9}, {"compound": "CCOc1ccc2ccccc2c1C(=O)N[C@@H]1C(=O)N2[C@@H]1SC(C)(C)[C@@H]2C(=O)O", "growth inhibition": -3.12}, {"compound": "Cc1onc(-c2ccccc2Cl)c1C(=O)N[C@@H]1C(=O)N2[C@@H]1SC(C)(C)[C@@H]2C(=O)O", "growth inhibition": -0.728}, {"compound": "O=C[C@H](O)[C@@H](O)[C@H](O)CO", "growth inhibition": 1.32}, {"compound": "CO/N=C(\\C(=O)N[C@@H]1C(=O)N2C(C(=O)O)=C(Cn3ccc(=N)n3CCO)CS[C@H]12)c1csc(N)n1", "growth inhibition": -0.673}, {"compound": "CC(=O)Oc1cc2c(s1)CCN(C(C(=O)C1CC1)c1ccccc1F)C2", "note": "(stereo not given)", "growth inhibition": 0.962}, {"compound": "CC(C)n1c(/C=C/[C@@H](O)C[C@@H](O)CC(=O)O)c(-c2ccc(F)cc2)c2ccccc21", "growth inhibition": 4.64}, {"compound": "C[C@@H]1CC(=O)NN=C1c1ccc(NN=C(C#N)C#N)cc1", "growth inhibition": 1.15}, {"compound": "CCCCC1=NC2(CCCC2)C(=O)N1Cc1ccc(-c2ccccc2-c2nnn[nH]2)cc1", "growth inhibition": 1.91}, {"compound": "C[C@@H](O[C@H]1OCCN(Cc2n[nH]c(=O)[nH]2)[C@H]1c1ccc(F)cc1)c1cc(C(F)(F)F)cc(C(F)(F)F)c1", "growth inhibition": 8.42}, {"compound": "COC(=O)C1=C(C)NC(C)=C(C(=O)OCC(C)C)C1c1ccccc1[N+](=O)[O-]", "note": "(stereo not given)", "growth inhibition": 1.94}, {"compound": "CC#CCn1c(N2CCC[C@@H](N)C2)nc2c1c(=O)n(Cc1nc(C)c3ccccc3n1)c(=O)n2C", "growth inhibition": -0.103}, {"compound": "CC(C)(O/N=C(\\C(=O)N[C@@H]1C(=O)N2C(C(=O)[O-])=C(C[n+]3ccccc3)CS[C@H]12)c1csc(N)n1)C(=O)O", "growth inhibition": -0.082}, {"compound": "CCC(=O)O[C@@H](O[P@](=O)(CCCCc1ccccc1)CC(=O)N1C[C@H](C2CCCCC2)C[C@H]1C(=O)O)C(C)C", "growth inhibition": 1.88}, {"compound": "O=C(O)c1cn(C2CC2)c2cc(N3CCNCC3)c(F)cc2c1=O", "growth inhibition": -1.96}, {"compound": "N[C@H](C(=O)O)[C@H](O)c1ccc(O)c(O)c1", "growth inhibition": -1.91}, {"compound": "COCCCC/C(=N\\OCCN)c1ccc(C(F)(F)F)cc1", "growth inhibition": 1.49}, {"compound": "O=C1c2cccc3c2[C@H](CCC3)CN1[C@@H]1CN2CCC1CC2", "growth inhibition": 1.6}, {"compound": "CC(C)(C)C(=O)OCOP(=O)(COCCn1cnc2c(N)ncnc21)OCOC(=O)C(C)(C)C", "growth inhibition": 7.13}, {"compound": "CCOC(=O)C1=C(C)NC(C)=C(C(=O)OCC)C1c1ccccc1/C=C/C(=O)OC(C)(C)C", "growth inhibition": 5.9}, {"compound": "Cc1ncc(C[n+]2csc(CCO)c2C)c(N)n1", "growth inhibition": 0.631}, {"compound": "CN1c2cc(O)c(N=NC(N)=O)cc2CC1S(=O)(=O)O", "note": "(stereo not given)", "growth inhibition": -0.566}]}, {"system": "DIPGX37 (H3.3 K27M diffuse intrinsic pontine glioma line)", "experiment": "growth inhibition (% activity, log2 RLU normalised to DMSO / staurosporine); higher = more growth inhibition", "conditions": "33 µM", "how_it_was_run": "as §1", "units": {"growth inhibition": "%"}, "values": [{"compound": "O=c1c(-c2ccc(O)cc2)coc2cc(O)ccc12", "growth inhibition": -0.456}, {"compound": "Oc1ncnc2[nH]ncc12", "growth inhibition": -1.9}, {"compound": "Oc1ccc(/C=C/c2cc(O)cc(O)c2)cc1", "growth inhibition": -0.532}, {"compound": "CCCCCCCCCCCCCCCC[N+](C)(C)C", "growth inhibition": 41.6}, {"compound": "COc1cc(C(=O)NC2CCCNC2)cc(OC)c1OC", "note": "(stereo not given)", "growth inhibition": 2}, {"compound": "O=C(O[C@H]1CN2CCC1CC2)N1CCc2ccccc2[C@@H]1c1ccccc1", "growth inhibition": -0.261}, {"compound": "Cc1nc2n(c(=O)c1CCN1CCC(c3noc4cc(F)ccc34)CC1)CCCC2O", "note": "(stereo not given)", "growth inhibition": -0.0675}, {"compound": "COc1cc2c(cc1Cc1cccc(Cl)c1F)c(=O)c(C(=O)O)cn2[C@H](CO)C(C)C", "growth inhibition": 1.4}, {"compound": "CC1=C(C(=O)O)N2C(=O)[C@@H](NC(=O)[C@H](N)c3ccccc3)[C@H]2SC1", "growth inhibition": 0.936}, {"compound": "COc1ccc(-c2ccc3cc(C(=O)O)ccc3c2)cc1C12CC3CC(CC(C3)C1)C2", "growth inhibition": 0.00524}, {"compound": "COCCCOc1cc(C[C@@H](C[C@H](N)[C@@H](O)C[C@H](C(=O)NCC(C)(C)C(N)=O)C(C)C)C(C)C)ccc1OC", "growth inhibition": -0.699}, {"compound": "C=C1CCC(O)CC1=CC=C1CCCC2(C)C1CCC2C(C)CCCC(C)(C)O", "note": "(stereo not given)", "growth inhibition": 2.58}, {"compound": "COc1cc2c(cc1O)CC[C@@H]1[C@@H]2CC[C@]2(C)[C@@H](O)CC[C@@H]12", "growth inhibition": 1.66}, {"compound": "[O-]n1ccccc1=S.[O-]n1ccccc1=S.[Zn+2]", "growth inhibition": 60.4}, {"compound": "Nc1ccc(S(=O)(=O)Nc2nccs2)cc1", "growth inhibition": -1.47}, {"compound": "CCC1=C(C)CN(C(=O)NCCc2ccc(S(=O)(=O)NC(=O)N[C@H]3CC[C@H](C)CC3)cc2)C1=O", "growth inhibition": 2.15}, {"compound": "CS(=O)(=O)c1ccc([C@@H](O)[C@@H](CF)NC(=O)C(Cl)Cl)cc1", "growth inhibition": -0.106}, {"compound": "COC(=O)C1=C(C)NC(C)=C(C(=O)OC)C1c1ccccc1[N+](=O)[O-]", "growth inhibition": -2.53}, {"compound": "CC(C)Cn1cnc2c(N)nc3ccccc3c21", "growth inhibition": 3.11}, {"compound": "CCOc1ccc2ccccc2c1C(=O)N[C@@H]1C(=O)N2[C@@H]1SC(C)(C)[C@@H]2C(=O)O", "growth inhibition": -0.795}, {"compound": "Cc1onc(-c2ccccc2Cl)c1C(=O)N[C@@H]1C(=O)N2[C@@H]1SC(C)(C)[C@@H]2C(=O)O", "growth inhibition": -0.729}, {"compound": "O=C[C@H](O)[C@@H](O)[C@H](O)CO", "growth inhibition": 0.386}, {"compound": "CO/N=C(\\C(=O)N[C@@H]1C(=O)N2C(C(=O)O)=C(Cn3ccc(=N)n3CCO)CS[C@H]12)c1csc(N)n1", "growth inhibition": 1.46}, {"compound": "CC(=O)Oc1cc2c(s1)CCN(C(C(=O)C1CC1)c1ccccc1F)C2", "note": "(stereo not given)", "growth inhibition": -2.57}, {"compound": "CC(C)n1c(/C=C/[C@@H](O)C[C@@H](O)CC(=O)O)c(-c2ccc(F)cc2)c2ccccc21", "growth inhibition": 0.671}, {"compound": "C[C@@H]1CC(=O)NN=C1c1ccc(NN=C(C#N)C#N)cc1", "growth inhibition": -0.996}, {"compound": "CCCCC1=NC2(CCCC2)C(=O)N1Cc1ccc(-c2ccccc2-c2nnn[nH]2)cc1", "growth inhibition": 3.8}, {"compound": "C[C@@H](O[C@H]1OCCN(Cc2n[nH]c(=O)[nH]2)[C@H]1c1ccc(F)cc1)c1cc(C(F)(F)F)cc(C(F)(F)F)c1", "growth inhibition": 0.0612}, {"compound": "COC(=O)C1=C(C)NC(C)=C(C(=O)OCC(C)C)C1c1ccccc1[N+](=O)[O-]", "note": "(stereo not given)", "growth inhibition": 1.14}, {"compound": "CC#CCn1c(N2CCC[C@@H](N)C2)nc2c1c(=O)n(Cc1nc(C)c3ccccc3n1)c(=O)n2C", "growth inhibition": -1.17}, {"compound": "CC(C)(O/N=C(\\C(=O)N[C@@H]1C(=O)N2C(C(=O)[O-])=C(C[n+]3ccccc3)CS[C@H]12)c1csc(N)n1)C(=O)O", "growth inhibition": 3.29}, {"compound": "CCC(=O)O[C@@H](O[P@](=O)(CCCCc1ccccc1)CC(=O)N1C[C@H](C2CCCCC2)C[C@H]1C(=O)O)C(C)C", "growth inhibition": 3.74}, {"compound": "O=C(O)c1cn(C2CC2)c2cc(N3CCNCC3)c(F)cc2c1=O", "growth inhibition": -2.35}, {"compound": "N[C@H](C(=O)O)[C@H](O)c1ccc(O)c(O)c1", "growth inhibition": -2.48}, {"compound": "COCCCC/C(=N\\OCCN)c1ccc(C(F)(F)F)cc1", "growth inhibition": 4.31}, {"compound": "O=C1c2cccc3c2[C@H](CCC3)CN1[C@@H]1CN2CCC1CC2", "growth inhibition": 0.267}, {"compound": "CC(C)(C)C(=O)OCOP(=O)(COCCn1cnc2c(N)ncnc21)OCOC(=O)C(C)(C)C", "growth inhibition": 8.8}, {"compound": "CCOC(=O)C1=C(C)NC(C)=C(C(=O)OCC)C1c1ccccc1/C=C/C(=O)OC(C)(C)C", "growth inhibition": -3.39}, {"compound": "Cc1ncc(C[n+]2csc(CCO)c2C)c(N)n1", "growth inhibition": -0.256}, {"compound": "CN1c2cc(O)c(N=NC(N)=O)cc2CC1S(=O)(=O)O", "note": "(stereo not given)", "growth inhibition": -0.439}]}]}
